ssDAF-12 act: activates DAF-12 receptor from parasite S. stercoralis; AID 652126; activation, % at 6.8 µM; hit rate 1% among 370,000; HEK293 ssDAF-12/GRIP1 lit1-tk-luc reporter, luminescence; % of 3 µM dafachronic acid response;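 active = activation above the mean over all tested compounds plus 3 SD, cut at about 0.9% in these data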;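 also: 0% = DMSO-only wells and 100% = 3 µM delta7-dafachronic acid wells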
DAX1 inh-1: inhibitors of human orphan nuclear receptor DAX1 (NR0B1). P51843. HEK293 Gal4-DAX1 luciferase reporter, luminescence. inhibition, % at 6.75 µM. hit rate 0.99% among 340,000. AID 504766;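 active = inhibition above the mean over all tested compounds plus 3 SD, cut at about 4.2% in these data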;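 also: 0% = DAX1-transfected cells with DMSO and 100% = empty-vector control cells with DMSO; inhibition shows as a rise in luminescence from relieved DAX1 repression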
Target sequence (P51843 207-470 limits assumed): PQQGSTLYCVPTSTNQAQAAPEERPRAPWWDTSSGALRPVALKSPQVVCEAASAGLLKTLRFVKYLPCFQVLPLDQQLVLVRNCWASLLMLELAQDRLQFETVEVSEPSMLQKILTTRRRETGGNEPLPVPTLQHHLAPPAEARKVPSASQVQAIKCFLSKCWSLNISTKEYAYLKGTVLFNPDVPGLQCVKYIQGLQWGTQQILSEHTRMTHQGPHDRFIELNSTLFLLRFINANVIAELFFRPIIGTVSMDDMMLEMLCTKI
hgDAF-12 ag: agonists of H. glycines DAF-12 nuclear receptor. hit rate 1.8% among 370,000. activation, % at 6.8 µM. HEK293 GAL4-hgDAF12 UAS-luciferase reporter, agonist luminescence; normalized to butyrate control;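 active = activation above a cutoff set at the mean of all screened compounds plus 3 SD, cut at about 10% in these data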;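 also: 0% = DMSO wells and 100% = sodium butyrate wells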
hcDAF-12 act: activators of H. contortus DAF-12 nuclear receptor; HEK293 hcDAF-12 lit1-tk-luc reporter, luminescence; 0% DMSO, 100% Δ7-dafachronic acid; activation, % at 6.8 µM; hit rate 1.4% among 370,000; AID 652067;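 active = activation above the mean of all tested compounds plus 3 SD, cut at about 5.5% in these data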;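 also: 100% = response to 3 µM Δ7-dafachronic acid high control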
DAX1 inh-2: DAX1 (NR0B1) inhibition, primary screen; HEK293T StAR-luciferase reporter, SF-1/DAX-1 repression relief; hit rate 1.1% among 370,000; inhibition, % at 6.8 µM;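 active = inhibition above the mean over all tested compounds plus 3 SD, cut at about 3.6% in these data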;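 also: 0% = DAX-1 cells with DMSO and 100% = cells lacking DAX-1 with DMSO; higher inhibition means more luminescence from relief of DAX-1 repression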
GAA850 FXN act: frataxin GAA850 promoter activation; hit rate 0.56% among 360,000; AID 540364; activation, % at 6 µM; HEK293 lucGAA850 FXN promoter luciferase reporter, 24 h; percent of 10 µM SAHA response;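 active = activation above the average of all compounds screened plus 3 SD, cutoff fixed separately per campaign, cut at about 7.5% in these data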;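 also: 0% = DMSO wells and 100% = 10 µM SAHA wells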
Numbers without * were called inactive; · = not tested or not shown. Shown are actives, neighbours in structure and some others; about 4.5% of the full set was active somewhere.

SMILES	ssDAF-12 act	DAX1 inh-1	hgDAF-12 ag	hcDAF-12 act	DAX1 inh-2	GAA850 FXN act
Cc1[nH]c2ccccc2c1CCN(Cc1cccs1)C(=O)Nc1cccc2c1OCO2	0	·	11*	5	1	·
C/C(=N\NC(=O)c1ccn(C)n1)c1ccco1	-1	1	6	3	1	3
Cc1oc2c(C)c3oc(=O)c(CCC(=O)NCCCN4CCCC4=O)c(C)c3cc2c1C	-1	4.3*	0	-4	0	-2
O=C(CSc1nnc(-c2cccs2)o1)c1cccc([N+](=O)[O-])c1	-1	·	-3	-1	0	·
COCCNC(=O)CN(Cc1ccc(F)cc1)C(=O)CCC(=O)Nc1nccs1	-1	4.2*	-4	0	0	1
Cc1cc(Br)c2nc(-c3ccc(F)cc3)c(Cc3cccc(Cl)c3)n2c1	1.3*	·	2	3	0	·
COc1cccc(-n2c(CN3CCN(c4ccc(C)cc4)C(C)C3)nc3ccc([N+](=O)[O-])cc3c2=O)c1 (stereo unspecified)	0	-2	1	5.8*	-1	-3
O=c1[nH]c2cccnc2c2ccsc12	0	5.9*	-2	0	0	2
CN1CCN(S(=O)(=O)c2ccc(NC(=S)NC(=O)C3CCCCC3)cc2)CC1	-1	0	3	0	-1	2
CCN(CCn1cccn1)C(=O)CCc1nnc(C2(c3ccc(Cl)cc3)CCC2)o1	0	1	12*	1	1	1
CCOc1ccc(NC(=S)NCc2ccc3c(c2)OCO3)cc1	0	5.5*	0	0	0	1
Cc1c(C(=O)NCCCN2CCOCC2)oc2ccc(S(=O)(=O)N3CCOCC3)cc12	-1	0	-5	0	0	2
Cc1ccc(C(=O)NCc2ccccc2F)cc1S(=O)(=O)N1CCCC1	-1	1	0	-2	0	1
Fc1ccc(Nc2nc(NCc3ccccc3)nc3ccsc23)cc1	-2	·	-1	-3	-3	0
CCOc1ccccc1Nc1cc(C)nc2nnnn12	1.0*	0	-1	1	0	1
COc1cc2c(cc1NC(=O)CSc1nnc(-c3ccccc3C)n1Cc1ccco1)oc1ccccc12	-1	·	3	0	-2	·
CCOc1ccc(N(C(=O)CNC(=O)c2ccco2)C(C(=O)NC2CCCC2)c2cccnc2)cc1 (stereo unspecified)	-1	5.9*	4	1	1	2
C[C@@H]1OC(C2CCCCC2)N(C)[C@H]2C[C@H]3c4cc(N5CCOCC5)ccc4CCN3C[C@@H]12 (stereo partly specified)	-2	·	4	1	1	·
CC(C)CNC(=O)OCc1cn(Cc2cccc(F)c2)nn1	-1	·	6	-1	0	·
CCc1ccc(-c2nc(SCC(=O)NC3CCS(=O)(=O)C3)n[nH]2)cc1 (stereo unspecified)	0	3	0	1	3.6*	2
CN(C)/C=N/S(=O)(=O)c1ccc(Cl)cc1	-1	4.4*	-2	-1	0	0
COc1cc(C(=O)O[C@H]2C/C(C)=C/CC[C@]3(C)O[C@@H]3C(O)C2C(C)C)cc(OC)c1OC (stereo partly specified)	-1	-1	-1	-2	-1	-8
Cc1cccc(N=CC=C2OC(C)(C)C(C)(C)O2)c1	0	0	4	0	0	1
Cc1ccc(-n2c(SCC(=O)Nc3ccccc3-c3ccccc3)nnc2-c2ccco2)cc1	-2	·	-1	-3	-1	·
C=CCNc1nc(C(=O)OCC(=O)Nc2c(Cl)cccc2C(F)(F)F)cs1	-1	-2	-1	-2	-1	1
Cc1ccc(S(=O)(=O)N2CCCC2C(=O)N2CCN(c3ccccc3)CC2)cc1C (stereo unspecified)	-1	·	1	0	0	·
CS(=O)(=O)NNC(=O)c1csc(Cc2c(Cl)sc3ccc(Cl)cc23)n1	-1	4.6*	1	-1	0	1
COc1cccc(C2CC(c3ccccc3)Nc3ncnn32)c1 (stereo unspecified)	-1	0	2	2	0	3
NS(=O)(=O)c1cccc(NC(=O)CCSc2ccccc2Cl)c1	-1	-1	5	4	1	4
CCc1c(C)c2ccc(OCC(=O)NCC3CCC(C(=O)O)CC3)c(C)c2oc1=O (stereo unspecified)	-1	2	11*	0	0	-1

Screening results as filed in PubChem.
